Experimental data reported in the OligoGym collection.

These sequences were tested against SEZ6L (assay: pooled miR-30 sensor sort-seq; sequence = guide strand). Settings: shRNA.

Compared with TCCAGATACAATCTTCACCTTC, TTGTCATGCAGCAACAGCCTCT is higher in sensor-assay potency score (higher = more potent): -0.983 for the first, -0.492 for the second.

Compared with TAATTTTCTCACAAAATGGGGG, TTGGTATCCATTTTCAGGCAGC is lower in sensor-assay potency score (higher = more potent): -0.33 for the first, -0.526 for the second.

Going from TAGATGGTCAAGATGTCACTGT to TCGGACGTGAACTCGATGCGGA, the sensor-assay potency score (higher = more potent) falls from -0.115 to -0.799.

Going from TGGATATCTAAGAAGATCCGTT to TGGAATAGTAGCGACATCTTGT, the sensor-assay potency score (higher = more potent) rises from -0.621 to -0.571.

First: TTATAGGTCGGGTCGGATGTAG
Second: TCGAGTGATCCACCTCTCCGGG
The sensor-assay potency score (higher = more potent) of the first is higher: -0.637 for the first, -1 for the second.

The sequences below were run against SFRP4 in the same assay as above. Settings: shRNA.

First: TTGGCATGAATAACATAGCTGT
Second: TTTTACACTTGCACCGATCGGG
The sensor-assay potency score (higher = more potent) of the first is lower: -0.164 for the first, 0.497 for the second.

Going from TTTTCAAGAAGCATCATCCTTG to TTTACATCCACCACCGTTGTGA, the sensor-assay potency score (higher = more potent) rises from 0.0999 to 0.315.

Compared with TTACTAAGCTGATCTCTCCATT, TTTACTAAGCTGATCTCTCCAT is higher in sensor-assay potency score (higher = more potent): -0.515 for the first, -0.0154 for the second.

Compared with TTTTCTTCTTGTCCTGAACTGT, TATCCACTTAACATCCTCCGGG is higher in sensor-assay potency score (higher = more potent): -0.361 for the first, 0.611 for the second.

Going from TTGTCCTGAACTGTTCTCCGCT to TATGGATCTTTTACTAAGCTGA, the sensor-assay potency score (higher = more potent) falls from 0.199 to -0.661.

First: TTTACACTTGCACCGATCGGGG
Second: TAGACAGGCAGCTCGTCGCAGG
The sensor-assay potency score (higher = more potent) of the first is lower: -0.824 for the first, -0.454 for the second.

What follows are sequences tested against SFT2D2 in the same assay as above. Settings: shRNA.

First: TCAAACATTCGCTTCAGCTGTT
Second: TTGCAATCAAACGAGTAGGCTC
The sensor-assay potency score (higher = more potent) of the first is higher: 0.727 for the first, -0.3 for the second.

First: TACAAAACTGTCCACCAGCTTC
Second: TGCAAAACACAACAGCACCATG
The sensor-assay potency score (higher = more potent) of the first is higher: -0.963 for the first, -1.45 for the second.

Compared with TTTATCCTGGTACTCCAGCTTA, TTATCCTGGTACTCCAGCTTAA is lower in sensor-assay potency score (higher = more potent): -0.866 for the first, -1.39 for the second.

Compared with TGATAGTTGCAATCAAACGAGT, AAGAGGTGTAGTCCCTTCCTGG is lower in sensor-assay potency score (higher = more potent): -0.692 for the first, -1.12 for the second.

Compared with TTAATGAAGATGCCTCAACAAC, TATAGCAAAACACGCAATGAAG is lower in sensor-assay potency score (higher = more potent): -1.49 for the first, -1.77 for the second.

ATCACAAGCAACACATTGCTGC gave a sensor-assay potency score (higher = more potent) of -0.583.

What follows are sequences tested against SFTA2 in the same assay as above. Settings: shRNA.

First: TGTCAGAAAAGACTCCTTCAGC
Second: ATTTGTCAGAAAAGACTCCTTC
The sensor-assay potency score (higher = more potent) of the first is lower: -0.402 for the first, 0.636 for the second.

Going from TCAGTTGCAAAGTCATACCCGG to ATGGTGTTGAGATCTTGCATGG, the sensor-assay potency score (higher = more potent) falls from 0.0994 to -1.27.

Going from TCAAGCAATTCCAGGAAGCTGG to TTCAGTTGCAAAGTCATACCCG, the sensor-assay potency score (higher = more potent) rises from -0.742 to 0.378.

TTTGTCAGAAAAGACTCCTTCA showed a sensor-assay potency score (higher = more potent) of 0.111.
